Outcome and AC50 data for 39 compounds are collected here from PubChem BioAssay (EPA / NIEHS).

Each structure is given as a SMILES string. Values joined by “and” are separate entries in the source; they are usually repeats but may differ in a detail not shown here. Equal entries are not always repeated. A structure can be active in one record and inactive in another. Active and inactive are the calls of the source. Rule for the calls: active = hit-call score of the fitted dose curve at least 0.9, where 1 is the maximum; inactive = score below 0.9.

Read-out in this assay: Monocyte Chemoattractant Protein-1 (MCP1), CCL2 (gene 6347)
The assay is described as follows: BSK_LPS_MCP1: BioMAP Diversity Plus: LPS Assay for Monocyte Chemoattractant Protein-1 (MCP1) Biomarker Activity (AID 2283081).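 For AC50: co-culture stimulated with LPS.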 As to conditions: primary human HUVEC with PBMC; actives raise or lower the signal. As to the method:
BSK_LPS is a cell-based, multiplexed-readout assay that uses umbilical vein endothelium and peripheral blood mononuclear cells, a human vascular primary cell co-culture, with measurements taken at 24 hours after chemical dosing in a 96-well plate.BSK_LPS_MCP1 is an assay component measured in the BSK_LPS assay. It measures MCP-1 antibody related to regulation of gene expression using ELISA technology.Data from the assay component BSK_LPS_MCP1 was analyzed into 1 assay endpoint. This assay endpoint, BSK_LPS_MCP1, was analyzed with bidirectional fitting relative to DMSO as the negative control and baseline of activity. Using a type of binding reporter, gain or loss-of-signal activity can be used to understand changes in the signaling as they relate to the gene CCL2. Furthermore, this assay endpoint can be referred to as a primary readout, because this assay has produced multiple assay endpoints where this one serves a signaling function. To generalize the intended target to other relatable targets, this assay endpoint is annotated to the cytokine intended target family, where the subfamily is chemotactic factor.
The levels of cell surface (or secreted, indicated by the prefix "s") biomarker endpoints were measured by ELISA. Overt cytotoxicity to cells in confluent adherent cultures (all systems other than the BT system) was assessed by measuring total protein levels using sulforhodamine B (SRB) staining in parallel cultures at the time of biomarker measurements, indicated as SRB endpoints. For proliferation assays for adherent cell types, individual cell types are cultured at sub-confluence and relative cell numbers quantified by SRB staining at time points optimized for each system (48 h: 3C and CASM3C systems; 72 h: BT and HDF3CGF systems; 96 h: SAg system). SRB was performed by staining cells with 0.1% SRB after fixation with 10% TCA and reading wells at 560 nm.Viability and proliferation of PBMC (T cells) was quantified by Alamar Blue reduction for the SAg and BT systems. For PBMC viability (referred to as PBMC Cytotoxicity within the assay endpoint names), cells were plated (75,000/well in a 96-well plate) and then chemical samples added for 1 h before addition of activators, SEB and TSST-1 (20 ng/mL final concentration each). Cells were incubated for 90 h. Then, Alamar Blue (20 uL/well) (Invitrogen, Cat DAL1100) was added for 6 h, and the plates were read with a fluorescence microplate reader at 546/580 nm (excitation/emission). For PBMC proliferation, cells were plated and activated as above but incubated for only 16 h prior to addition of Alamar Blue. Plates were read after 6 h.
For the compound `CC(C)(C)OOC(=O)c1ccccc1`, the result was inactive.

As for `N#CC(Br)(Br)C(N)=O`, the result was inactive.

With `COC(=O)c1ccccc1N`, the outcome was inactive.

Take `COC(=O)Nc1nc2ccccc2[nH]1`: the result was inactive.

Consider `COP(=S)(OC)SCN1C(=O)c2ccccc2C1=O`, for which the outcome was inactive.

Take `C=CCc1ccc2c(c1)OCO2`: the outcome was inactive.

The term AC50 denotes the concentration at which the activity in the assay is half-maximal. Regarding `CCC[CH2][Sn]([Cl])([CH2]CCC)[CH2]CCC`, the concentration at half-maximal activity (AC50) is 0.148 µM (active).

For `Nc1cc(Cl)cc(C(=O)O)c1Cl`, the result was inactive.

Take `CCCCCCCCOC(=O)c1ccc(C(=O)OCCCCCCCC)c(C(=O)OCCCCCCCC)c1`: the result was inactive.

As for `Clc1ccc(Cl)c(Cl)c1`, the outcome was inactive.

For `c1ccc2c(c1)oc1ccccc12`, the result was inactive.

Take `ClC1=C(Cl)[C@]2(Cl)[C@H]3[C@H]([C@@H]4C=C[C@H]3C4)[C@@]1(Cl)C2(Cl)Cl`: the AC50 is 36.8 µM (active).

Regarding `O=C(N[C@H](c1ccccc1)[C@@H]1CN2CCC1CC2)c1c(Cl)ccc(C(F)(F)F)c1Cl`, the outcome was inactive.

Consider `Cc1cc(N=Nc2ccccc2C)ccc1N`, for which the result was inactive.

Regarding `COc1cc(C=O)cc2c1[C@H](COC(N)=O)[C@]1(OC(C)=O)ON2C[C@H]2[C@@H]1N2C(C)=O`, the AC50 was 5.86 µM (active).

With `O=C1CCCO1`, the outcome was inactive.

For `CN(C)c1ccc(C(=O)c2ccc(N(C)C)cc2)cc1`, the outcome was inactive.

Turning to `CCN(CC)N=O`, the outcome was inactive.

For `Cc1ccc(N=C=O)cc1N=C=O`, the outcome was inactive.

For `CCNS(=O)(=O)C(F)(F)C(F)(F)C(F)(F)C(F)(F)C(F)(F)C(F)(F)C(F)(F)C(F)(F)F`, the outcome was inactive; the AC50 is 48.8 µM (active) and 51.7 µM (active).

As for `ClCCOCCCl`, the outcome was inactive.

Turning to `Cc1ccc([N+](=O)[O-])cc1`, the outcome was inactive.

In the case of `[O-][Cl+]O`, the outcome was inactive.

For `c1ccc2c(c1)-c1cccc3cccc-2c13`, the result was inactive.

As to `O=[N+]([O-])c1ccc(Oc2ccc(Cl)cc2Cl)cc1`, the AC50 is 25.7 µM (active).

Consider `Cc1ccc(N)c(N)c1`, for which the result was inactive.

Take `O=C(Nc1ccccc1)c1ccccc1I`: the outcome was inactive.

Consider `CN(C)C(=O)Nc1ccc(Cl)cc1`, for which the outcome was inactive.

As to `CO[C@@H]1[C@H](OC(=O)NC(=O)CCl)CC[C@]2(CO2)[C@H]1[C@@]1(C)O[C@@H]1CC=C(C)C`, the result was inactive.

For `CN(C)c1ccccc1`, the outcome was inactive.

For the compound `O=C(Oc1ccc(Br)cc1)N1CCN2CCC1CC2`, the result was inactive.

Take `CCCSC(=O)N(CCC)CCC`: the result was inactive.

As to `CCOc1cccc(C2(N3CCN(c4ccccc4)CC3)CCC(C)CC2)c1` (stereo not given), the outcome was inactive.

Consider `Brc1ccc(Oc2ccccc2)cc1`, for which the outcome was inactive.

As for `c1ccc(N=Nc2ccccc2)cc1`, the outcome was inactive.

`C1=Cc2cccc3cccc1c23`: the result was inactive.

Turning to `Cc1ccc(N)cc1`, the result was inactive.

On to `CCN(CC)CCO`, for which the outcome was inactive.

As for `CCCCCCCCCCCCCN1CC(C)OC(C)C1` (stereo not given), the result was inactive.
